{"source": "PubChem BioAssay (NCATS)", "key": {"[1]": {"assay": "qHTS for Inhibitors of the Functional Ribonucleoprotein Complex (vRNP) of Lassa (LASV) Arenavirus: LASV Primary Screen - GLuc reporter signal (AID 1347082; calls by dose curve; tested in HEK293 reporter line; also: nearly all actives have a fitted effect of over 60% in size)"}, "[2]": {"assay": "qHTS for Inhibitors of the Functional Ribonucleoprotein Complex (vRNP) of Lassa (LASV) Arenavirus: Viability assay - alamar blue signal for LASV Primary Screen (AID 1347083; calls by dose curve; tested in HEK293 reporter line; also: nearly all actives have a fitted effect of over 80% in size)"}, "[3]": {"assay": "qHTS for Inhibitors of the Functional Ribonucleoprotein Complex (vRNP) of Lymphocytic Choriomeningitis Arenaviruses (LCMV): Viability assay - alamar blue signal for LCMV Primary Screen (AID 1347085; calls by dose curve; tested in HEK293 reporter line; also: nearly all actives have a fitted effect of over 80% in size)"}, "[4]": {"molecular_target": "Nucleoprotein (Lymphocytic choriomeningitis virus (strain Armstrong)) (UniProt P09992)", "sequence (P09992 whole entry, looked up)": "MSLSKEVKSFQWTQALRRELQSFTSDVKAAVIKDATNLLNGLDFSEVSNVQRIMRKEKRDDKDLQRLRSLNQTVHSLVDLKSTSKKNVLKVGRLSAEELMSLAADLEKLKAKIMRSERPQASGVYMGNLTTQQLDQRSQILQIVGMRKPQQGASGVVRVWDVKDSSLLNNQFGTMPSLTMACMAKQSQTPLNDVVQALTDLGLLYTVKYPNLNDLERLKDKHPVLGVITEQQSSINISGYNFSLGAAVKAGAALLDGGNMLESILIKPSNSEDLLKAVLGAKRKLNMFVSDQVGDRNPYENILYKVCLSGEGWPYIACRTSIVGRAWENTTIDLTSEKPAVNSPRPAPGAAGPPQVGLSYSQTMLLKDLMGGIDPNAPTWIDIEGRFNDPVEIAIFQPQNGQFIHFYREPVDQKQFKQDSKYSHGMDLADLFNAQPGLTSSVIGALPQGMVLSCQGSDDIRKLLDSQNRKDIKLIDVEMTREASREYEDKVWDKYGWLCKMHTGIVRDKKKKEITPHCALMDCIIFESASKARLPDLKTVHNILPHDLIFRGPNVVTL", "assay": "qHTS for Inhibitors of the Functional Ribonucleoprotein Complex (vRNP) of Lymphocytic Choriomeningitis Arenaviruses (LCMV): LCMV Primary Screen - GLuc reporter signal (AID 1347086); also: nearly all actives have a fitted effect of over 70% in size"}, "[5]": {"assay": "Primary qHTS for inhibitors of SARS-S pseudo-typed particle cell entry (AID 1479145); also: nearly all actives have a fitted effect of over 45% in size"}, "[6]": {"assay": "Primary qHTS for Huh7 cytotoxicity: counterscreen for inhibitors of MERS-S pseudotyped particle cell entry (AID 1479147)", "conditions": "outcome: at 57.1 µM (top of the series) unless noted"}, "[7]": {"assay": "Primary qHTS for inhibitors of MERS-S pseudo-typed particle cell entry (AID 1479149); also: nearly all actives have a fitted effect of over 60% in size"}, "[8]": {"assay": "Primary qHTS for Vero E6 cytotoxicity: counterscreen for inhibitors of SARS-S pseudo-typed particle cell entry (AID 1479150)", "conditions": "outcome: at 57.1 µM (top of the series) unless noted"}, "[9]": {"assay": "Confirmatory qHTS for VERO E6 Cytotoxicity Assay: Counterscreen for SARS-CoV-2 CPE Assay (AID 1508605); also: nearly all actives have a fitted effect of over 60% in size"}, "[10]": {"assay": "Primary qHTS to identify inhibitors of SARS-CoV-2 cell entry (AID 1645846); also: nearly all actives have a fitted effect of over 45% in size", "conditions": "activity change, negative = inhibition: at 57.1 µM (top of the series) unless noted", "how_it_was_run": "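Entry measured by luciferase signal 48 h after adding SARS-CoV-2-S pseudotyped MLV particles to HEK293-ACE2 cells preincubated 1 h with compounds. Normalisation: bald particles and spike particles.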"}, "[11]": {"assay": "qHTS for inhibitors of Rabies Virus screened against the NCATS CANVASS Library (AID 1347402)"}, "[12]": {"assay": "Cytotoxicity counterscreen for inhibitors of SARS-CoV-2 cell entry (AID 1645845); also: nearly all actives have a fitted effect of over 50% in size", "how_it_was_run": "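48 h compound treatment (after 1 h preincubation), HEK293-ACE2 cells, 37 C/5% CO2; ATP luminescence endpoint; normalized to cell wells and media blanks.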"}, "[13]": {"system": "Zika virus NS2B-NS3 protease", "assay": "Primary screen GU AMC qHTS for Zika virus inhibitors (AID 1347154; active = well fitted curve in the direction sought with a large enough effect; an effect the other way counts as inactive or inconclusive; also: nearly all actives have a fitted effect of over 70% in size)", "how_it_was_run": "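Fluorogenic AMC-substrate cleavage by noncovalent NS2B-NS3 protease complex (25 nM, pH 8.0 Tris buffer with Tween 20) followed for 15 minutes at room temperature (~20% conversion). Percent inhibition from ex340/em450 signal change, fitted by 4-parameter Hill equation.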"}, "[14]": {"assay": "Primary qHTS for small molecule stabilizers of the endoplasmic reticulum resident proteome: Secreted ER Calcium Modulated Protein (SERCaMP) assay (AID 1508630; active = well fitted curve in the direction sought with a large enough effect; an effect the other way counts as inactive or inconclusive)", "how_it_was_run": "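GLuc-SERCaMP-expressing SH-SY5Y cells, pretreated 16 h with compound, are challenged with thapsigargin to empty ER calcium stores; after 4 h, coelenterazine is added directly to the medium and luminescence is imaged.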"}, "[15]": {"assay": "AP1 Signaling Pathway (AID 357; active = well fitted curve in either direction with a large enough effect, not every such curve was filed as active)", "how_it_was_run": "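A ratiometric CCF4 readout (405 nm excitation; 460 and 530 nm emission) quantified AP-1-driven beta-lactamase in ME-180 cells after 5 h with compound and EC50 EGF; AC50 values were derived for activators and inhibitors.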"}, "[16]": {"molecular_target": "Cytochrome P450 1A2 (Homo sapiens) (UniProt P05177)", "sequence (P05177 whole entry, looked up)": "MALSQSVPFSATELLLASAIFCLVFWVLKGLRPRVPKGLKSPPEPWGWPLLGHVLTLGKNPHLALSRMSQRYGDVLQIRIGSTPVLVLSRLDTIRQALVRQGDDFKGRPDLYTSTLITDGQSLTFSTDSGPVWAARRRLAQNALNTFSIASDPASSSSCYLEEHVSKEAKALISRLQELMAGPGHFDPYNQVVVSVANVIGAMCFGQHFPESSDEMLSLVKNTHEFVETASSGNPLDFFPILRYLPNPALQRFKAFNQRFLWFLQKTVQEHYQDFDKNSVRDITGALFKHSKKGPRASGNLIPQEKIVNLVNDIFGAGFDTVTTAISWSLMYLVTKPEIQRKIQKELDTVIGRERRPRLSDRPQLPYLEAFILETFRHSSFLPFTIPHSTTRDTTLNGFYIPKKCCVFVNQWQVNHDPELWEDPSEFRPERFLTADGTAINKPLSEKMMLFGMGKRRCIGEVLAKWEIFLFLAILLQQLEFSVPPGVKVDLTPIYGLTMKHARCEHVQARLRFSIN", "assay": "p450-cyp1a2 (AID 410); also: potency is read from the fitted curve at half-maximal effect", "how_it_was_run": "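Luminescent readout of luciferin formed from Luciferin-ME by human CYP1A2; data normalized against complete inhibition by 57 uM furafylline. Enzyme 20nM, substrate 100uM at Km, 100mM KPO4 buffer, 60 min reaction at room temperature.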"}, "[17]": {"assay": "Stat Signaling Pathway (AID 446; active = well fitted curve in either direction with a large enough effect, not every such curve was filed as active;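 also: ME-180 cervical cancer cells given 40 pM IL-6 alongside compound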)", "how_it_was_run": "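IL-6/STAT signaling read in ME-180 cells via an SIE beta-lactamase reporter. Stimulus was 40 pM IL-6 (its AC50) for 5 hrs, so both activation and inhibition register.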"}, "[18]": {"molecular_target": "Glucocorticoid receptor (Homo sapiens) (UniProt P04150)", "sequence (P04150 whole entry, looked up, the tested form may be a part)": "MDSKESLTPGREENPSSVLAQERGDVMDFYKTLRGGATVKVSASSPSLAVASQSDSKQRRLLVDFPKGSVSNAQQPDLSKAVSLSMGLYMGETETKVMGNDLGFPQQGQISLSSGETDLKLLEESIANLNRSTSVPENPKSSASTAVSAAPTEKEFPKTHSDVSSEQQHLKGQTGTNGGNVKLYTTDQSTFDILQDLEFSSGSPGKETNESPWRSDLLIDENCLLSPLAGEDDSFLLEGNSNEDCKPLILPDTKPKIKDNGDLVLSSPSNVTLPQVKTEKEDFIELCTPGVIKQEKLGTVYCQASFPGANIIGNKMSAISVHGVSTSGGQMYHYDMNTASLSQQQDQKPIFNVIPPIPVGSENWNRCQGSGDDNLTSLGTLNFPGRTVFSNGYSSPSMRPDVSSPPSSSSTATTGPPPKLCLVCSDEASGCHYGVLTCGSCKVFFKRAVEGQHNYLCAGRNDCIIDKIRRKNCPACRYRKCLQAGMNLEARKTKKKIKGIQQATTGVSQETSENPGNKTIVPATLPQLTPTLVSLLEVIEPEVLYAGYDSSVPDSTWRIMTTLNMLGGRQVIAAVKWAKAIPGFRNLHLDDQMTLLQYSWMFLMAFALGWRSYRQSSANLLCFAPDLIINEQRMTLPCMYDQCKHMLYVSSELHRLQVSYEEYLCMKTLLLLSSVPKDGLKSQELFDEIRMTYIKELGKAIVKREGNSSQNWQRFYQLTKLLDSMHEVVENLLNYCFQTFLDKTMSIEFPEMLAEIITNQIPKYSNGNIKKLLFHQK", "assay": "GR-GFP Redistribution (AID 450;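 active = compounds whose dose series gives a full or clear partial fitted curve of increased nuclear translocation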; also: potency is read from the fitted curve at half-maximal effect)", "conditions": "U2OS GR-GFP nuclear translocation, laser cytometry, 2 h"}, "[19]": {"molecular_target": "Glucocorticoid receptor (Homo sapiens) (UniProt P04150)", "assay": "GR-EFC Redistribution (AID 451); also: potency is read from the fitted curve at half-maximal effect", "conditions": "CHO-K1 GR-EFC translocation, beta-gal luminescence, 2 h", "how_it_was_run": "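Translocation of GR-ED fusion to nuclear EA restores b-gal, read by luminescence after 1 h room-temperature detection. Engineered CHO-K1 biosensor cells, 1,000/well, exposed 2 h at 37 C to titrations up to 46 uM final.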"}, "[20]": {"molecular_target": "Mitogen-activated protein kinase 10 (Mus musculus) (UniProt Q61831)", "assay": "JNK3 AlphaScreen Assay (AID 530; active = well fitted curve in either direction with a large enough effect, not every such curve was filed as active;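 also: kinase came from lysate of stimulated human HepG2 cells; signal reports phosphorylation of biotinylated GST-cJun 1-79 at Ser73 with 10 µM ATP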)", "how_it_was_run": "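Compound titrations were preincubated 15 minutes at room temperature with substrate, antibody and pre-activated JNK3-containing HepG2 lysate. Reactions were started with 10 uM ATP and stopped with EDTA-containing bead buffer for AlphaScreen detection.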"}, "[21]": {"molecular_target": "3',5'-cyclic-AMP phosphodiesterase 4B (Homo sapiens) (UniProt Q07343)", "sequence (Q07343 whole entry, looked up)": "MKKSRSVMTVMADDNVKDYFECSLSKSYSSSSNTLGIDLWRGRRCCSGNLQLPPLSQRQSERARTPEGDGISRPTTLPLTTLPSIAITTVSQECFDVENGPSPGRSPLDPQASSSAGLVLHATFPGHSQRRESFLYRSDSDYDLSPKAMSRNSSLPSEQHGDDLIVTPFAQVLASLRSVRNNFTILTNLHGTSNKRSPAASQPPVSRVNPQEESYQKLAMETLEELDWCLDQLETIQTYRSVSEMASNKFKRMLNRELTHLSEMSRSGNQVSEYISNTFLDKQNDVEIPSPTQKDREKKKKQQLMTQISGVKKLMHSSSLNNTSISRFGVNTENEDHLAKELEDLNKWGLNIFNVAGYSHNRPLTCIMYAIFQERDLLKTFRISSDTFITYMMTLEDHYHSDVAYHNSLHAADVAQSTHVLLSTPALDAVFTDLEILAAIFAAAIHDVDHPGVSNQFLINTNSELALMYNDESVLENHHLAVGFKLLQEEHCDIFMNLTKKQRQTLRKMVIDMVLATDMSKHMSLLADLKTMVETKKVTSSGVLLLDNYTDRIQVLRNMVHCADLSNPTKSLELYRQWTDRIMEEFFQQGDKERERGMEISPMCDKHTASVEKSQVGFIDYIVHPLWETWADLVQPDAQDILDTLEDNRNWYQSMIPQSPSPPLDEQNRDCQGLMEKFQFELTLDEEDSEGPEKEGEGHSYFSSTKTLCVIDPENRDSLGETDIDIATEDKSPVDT", "assay": "qHTS Assay for Inhibitors of PDE-IV (AID 607; active = well fitted activation curve with a large enough effect in the main read-out, with a control signal flat, not every such curve was filed as active)", "how_it_was_run": "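Live HEK293 cells with a modified cyclic nucleotide-gated (CNG) channel report intracellular cAMP via membrane-potential dye fluorescence (ex 535/em 590 nm). Endogenous PDE-IV was targeted. Compounds were tested at up to 22.9 uM final; RO 20-1724 100 uM served as control.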"}, "[22]": {"molecular_target": "Cytochrome P450 2C19 (Homo sapiens) (UniProt P33261)", "sequence (P33261 whole entry, looked up)": "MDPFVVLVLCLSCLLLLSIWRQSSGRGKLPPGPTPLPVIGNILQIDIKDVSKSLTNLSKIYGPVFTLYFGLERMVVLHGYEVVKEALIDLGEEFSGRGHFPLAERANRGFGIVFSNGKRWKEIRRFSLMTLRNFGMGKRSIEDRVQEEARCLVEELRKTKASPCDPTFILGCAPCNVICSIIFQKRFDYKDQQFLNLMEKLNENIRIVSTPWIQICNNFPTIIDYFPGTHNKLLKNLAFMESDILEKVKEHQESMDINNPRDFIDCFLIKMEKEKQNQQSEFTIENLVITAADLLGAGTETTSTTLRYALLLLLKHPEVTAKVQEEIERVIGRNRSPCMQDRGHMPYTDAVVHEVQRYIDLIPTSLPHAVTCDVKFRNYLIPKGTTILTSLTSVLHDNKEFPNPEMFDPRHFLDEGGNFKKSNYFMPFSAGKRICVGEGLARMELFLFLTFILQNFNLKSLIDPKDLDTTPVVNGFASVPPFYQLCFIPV", "assay": "qHTS Assay for Inhibitors and Substrates of Cytochrome P450 2C19 (AID 899; active = well fitted curve in the direction sought with a large enough effect; an effect the other way counts as inactive or inconclusive; also: potency is read from the fitted curve at half-maximal effect; nearly all actives have a fitted effect of over 60% in size)", "how_it_was_run": "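5nM enzyme + 10uM Luciferin-H EGE (=KM), 50mM KPO4; cpd pin-transferred, 10 min 37C; NADPH regen, 60 min 37C; stopped w/ luciferin detection reagent, 20 min; luminescence. Normalized to 57uM ketoconazole (AC100).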"}, "[23]": {"assay": "qHTS Assay for Lipid Storage Modulators (AID 1519)", "conditions": "Drosophila S3 cells, BODIPY lipid droplet/cell ratio, laser cytometry, cells loaded with oleic acid", "how_it_was_run": "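Cells seeded at 5,000 per well were treated with compounds over a concentration series and loaded with oleic acid (400 uM, as added). Lipid droplet fluorescence (488 nm excitation, 500-530 nm channel) was read by laser-scanning cytometry and normalized to 20 uM Triacsin C.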"}, "[24]": {"molecular_target": "Ubiquitin carboxyl-terminal hydrolase 1 (Homo sapiens) (UniProt O94782)", "sequence (O94782 whole entry, looked up)": "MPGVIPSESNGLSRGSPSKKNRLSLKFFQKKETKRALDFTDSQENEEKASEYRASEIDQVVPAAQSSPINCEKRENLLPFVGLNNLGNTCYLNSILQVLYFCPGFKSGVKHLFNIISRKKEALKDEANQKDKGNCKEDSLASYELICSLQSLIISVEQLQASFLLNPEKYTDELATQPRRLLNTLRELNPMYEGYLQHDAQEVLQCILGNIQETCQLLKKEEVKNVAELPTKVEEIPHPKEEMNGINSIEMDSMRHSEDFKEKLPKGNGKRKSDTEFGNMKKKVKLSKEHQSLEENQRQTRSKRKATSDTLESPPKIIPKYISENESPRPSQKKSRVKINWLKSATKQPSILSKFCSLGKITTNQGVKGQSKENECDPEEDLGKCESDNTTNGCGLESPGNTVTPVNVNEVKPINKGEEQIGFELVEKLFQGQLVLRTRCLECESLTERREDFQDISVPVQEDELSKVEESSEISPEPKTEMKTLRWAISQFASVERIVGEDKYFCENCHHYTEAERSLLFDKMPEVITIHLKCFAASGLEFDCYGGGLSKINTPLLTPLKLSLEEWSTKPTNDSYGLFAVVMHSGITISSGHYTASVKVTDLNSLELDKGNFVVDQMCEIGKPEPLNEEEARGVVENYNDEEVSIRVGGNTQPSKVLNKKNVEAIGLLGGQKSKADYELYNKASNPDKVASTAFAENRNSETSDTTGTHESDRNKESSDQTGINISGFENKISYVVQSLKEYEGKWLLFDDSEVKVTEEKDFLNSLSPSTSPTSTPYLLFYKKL", "assay": "Inhibitors of USP1/UAF1: Pilot qHTS (AID 504865; active = well fitted curve in the direction sought with a large enough effect; an effect the other way counts as inactive or inconclusive;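 also: rhodamine fluorescence freed from ubiquitin-rhodamine substrate followed over time; top concentration of the series differs between compounds; nearly all actives have a fitted effect of over 35% in size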)", "how_it_was_run": "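Deubiquitinase activity followed as kinetic rhodamine fluorescence release from 150 nM Ub-Rho. 1 nM USP1/UAF1 with compound, after 15 min room-temperature preincubation, in HEPES pH 7.8 buffer containing TCEP, EDTA, BSA and Tween-20.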"}, "[25]": {"molecular_target": "DNA dC->dU-editing enzyme APOBEC-3G (Homo sapiens) (UniProt Q9HC16)", "sequence (Q9HC16 whole entry, looked up)": "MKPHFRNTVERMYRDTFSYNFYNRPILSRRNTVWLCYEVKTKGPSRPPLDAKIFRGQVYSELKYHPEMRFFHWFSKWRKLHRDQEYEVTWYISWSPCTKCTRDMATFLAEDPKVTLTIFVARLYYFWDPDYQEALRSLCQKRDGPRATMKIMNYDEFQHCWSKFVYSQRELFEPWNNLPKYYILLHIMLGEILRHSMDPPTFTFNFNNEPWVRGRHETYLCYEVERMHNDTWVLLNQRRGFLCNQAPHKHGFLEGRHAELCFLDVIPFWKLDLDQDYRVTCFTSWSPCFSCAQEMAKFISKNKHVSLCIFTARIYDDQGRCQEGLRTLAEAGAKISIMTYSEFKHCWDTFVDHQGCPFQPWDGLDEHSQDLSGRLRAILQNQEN", "assay": "qHTS for inhibitors of Vif-A3G interactions: Validation (AID 588379; active = well fitted curve in the direction sought with a large enough effect; an effect the other way counts as inactive or inconclusive)", "how_it_was_run": "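HeLa cells stably expressing Vif and A3G-eYFP, 700 cells/well, incubated overnight at 37 deg C, then exposed to compound overnight at 37 deg C. Inhibition of Vif-mediated degradation read as increased yellow fluorescence (Ex 488/Em 500-530) by laser-scanning cytometry.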"}}, "note": "“And” between values parts separate entries of the source, which are not always exact repeats. Equal entries are not always repeated. Records with an inconclusive call do not appear. A call without a number means that no potency is given here. More than one record can exist for a structure, and the calls need not agree. The source made the active and inactive calls. Unless noted, calls follow the shape of the full dose curve."}
{"smiles": "O=C(Nc1cccc(C(F)(F)F)c1)Nc1cc(S(=O)(=O)NC2CC2)ccc1-c1ccsc1", "values": [{"measurement": "Potency", "setting": "[1]", "result": "inactive"}, {"measurement": "Potency", "setting": "[2]", "result": "inactive"}, {"measurement": "Potency", "setting": "[3]", "result": "inactive"}, {"measurement": "Potency", "setting": "[4]", "result": "inactive"}]}
{"smiles": "Cc1cc(O)c2c(c1)O[C@@]1(C)CC[C@H]3C(C)(C)CCCC34CO[C@@H]2[C@H]41", "note": "(some centres undefined)", "values": [{"measurement": "Potency", "setting": "[1]", "result": "inactive"}, {"measurement": "Potency", "setting": "[2]", "result": "inactive"}, {"measurement": "Potency", "setting": "[3]", "result": "inactive"}, {"measurement": "Potency", "setting": "[4]", "result": "inactive"}, {"measurement": "Potency", "setting": "[5]", "result": "inactive"}, {"measurement": "outcome", "setting": "[6]", "result": "inactive"}, {"measurement": "Potency", "setting": "[7]", "result": "inactive"}, {"measurement": "outcome", "setting": "[8]", "result": "inactive"}, {"measurement": "Potency", "setting": "[9]", "result": "inactive"}, {"measurement": "activity change, negative = inhibition", "setting": "[10]", "result": -25.2, "unit": "%"}]}
{"smiles": "O=c1c(O)c(-c2ccc(O)c(O)c2)oc2cc(O)ccc12", "values": [{"measurement": "Potency", "setting": "[1]", "result": "inactive"}, {"measurement": "Potency", "setting": "[2]", "result": "inactive"}, {"measurement": "Potency", "setting": "[3]", "result": "inactive"}, {"measurement": "Potency", "setting": "[4]", "result": "inactive"}, {"measurement": "outcome", "setting": "[11]", "result": "inactive"}, {"measurement": "Potency", "setting": "[12]", "result": "inactive"}]}
{"smiles": "NC(=O)[C@H]1CCCN1C(=O)[C@H](Cc1cnc[nH]1)NC(=O)[C@@H]1CCC(=O)N1", "values": [{"measurement": "activity change, negative = inhibition", "setting": "[1]", "result": "10.2% [at 5.82 µM] (inactive)"}, {"measurement": "activity change, negative = reduced viability", "setting": "[2]", "result": "6.52% [at 5.82 µM] (inactive)"}, {"measurement": "activity change, negative = lower viability", "setting": "[3]", "result": "-0.247% [at 5.82 µM] (inactive)"}, {"measurement": "activity change, negative = inhibition", "setting": "[4]", "result": "-2.24% [at 5.82 µM] (inactive)"}]}
{"smiles": "CNCC/C=C/c1cccnc1", "values": [{"measurement": "Potency", "setting": "[1]", "result": "inactive"}, {"measurement": "Potency", "setting": "[2]", "result": "inactive"}, {"measurement": "Potency", "setting": "[3]", "result": "inactive"}, {"measurement": "Potency", "setting": "[4]", "result": "inactive"}, {"measurement": "Potency", "setting": "[13]", "result": "inactive"}, {"measurement": "Potency", "setting": "[14]", "result": "inactive"}]}
{"smiles": "COc1cc2oc3ccccc3c(=O)c2cc1OC", "values": [{"measurement": "Potency", "setting": "[1]", "result": "inactive"}, {"measurement": "Potency", "setting": "[2]", "result": "inactive"}, {"measurement": "Potency", "setting": "[3]", "result": "inactive"}, {"measurement": "Potency", "setting": "[4]", "result": "inactive"}, {"measurement": "outcome", "setting": "[11]", "result": "inactive"}]}
{"smiles": "c1cncc([C@@H]2CCCCN2)c1", "values": [{"measurement": "outcome", "setting": "[15]", "result": "inactive"}, {"measurement": "Potency", "setting": "[16]", "result": "5.01 µM (active) and inactive"}, {"measurement": "outcome", "setting": "[17]", "result": "inactive"}, {"measurement": "Potency", "setting": "[18]", "result": "> 20.6 µM (inactive) and > 46 µM (inactive)"}, {"measurement": "Potency", "setting": "[19]", "result": "> 20.6 µM (inactive) and > 46 µM (inactive)"}, {"measurement": "outcome", "setting": "[20]", "result": "inactive"}, {"measurement": "Potency", "setting": "[21]", "result": "inactive"}, {"measurement": "Potency", "setting": "[22]", "result": "2000 nM (active)"}, {"measurement": "activity change, negative = inhibition", "setting": "[23]; at 25.7 µM (top of the series)", "result": "-0.77% (inactive)"}, {"measurement": "activity change, negative = inhibition", "setting": "[23]; at 57.5 µM (top of the series)", "result": "-0.69% (inactive)"}, {"measurement": "max response", "setting": "[23]; measured here: cell count channel max response", "result": "-8.06% and -15.1%"}, {"measurement": "max response", "setting": "[23]; measured here: lipid channel max response", "result": "-8.76% and -13.6%"}, {"measurement": "Potency", "setting": "[24]", "result": "inactive"}, {"measurement": "Potency", "setting": "[25]", "result": "inactive"}, {"measurement": "Potency", "setting": "[1]", "result": "inactive"}, {"measurement": "Potency", "setting": "[2]", "result": "inactive"}, {"measurement": "Potency", "setting": "[3]", "result": "inactive"}, {"measurement": "Potency", "setting": "[4]", "result": "inactive"}, {"measurement": "Potency", "setting": "[13]", "result": "inactive"}]}
